# Data from PubChem BioAssay.
# The source made the active and inactive calls.
# Experiments:
# [1] = tested on: Plasmodium falciparum Sir2 (PF13_0152, Sir2A); test: pfSir2 binders on small-molecule microarrays, primary screen, biochemical, small-molecule microarray, 635 nm fluorescence (AID 1098); conditions: small-molecule microarray binding, fluorescence 635 nm; higher = more signal;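 also: score merges spot fluorescence intensity with its signal-to-noise ratio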
# [2] = small-molecule microarray binders of probe aDKK1, primary screen, biochemical, biotinylated probe, 635/667 nm fluorescence (AID 1099); conditions: higher = more signal;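 also: score merges 667nm spot fluorescence with signal to noise across triplicate slides; reference of the scale not given here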
# [3] = small-molecule microarray binders of probe aCHRDL2, primary screen, biochemical, biotinylated probe, 635/667 nm fluorescence (AID 1100); conditions: higher = more signal
# [4] = splicing luciferase reporter signal modulators, primary screen, spliceosome inhibition project, cell-based, HEK293, splice +/- reporter (AID 1101); conditions: luminescence, 24 h, higher = more signal, called active from +8 up or from −8 down;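 also: HEK293 cells carrying a splicing-competent luciferase reporter gene; test concentration not given here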
# [5] = target: Fibroblast growth factor 10 (Homo sapiens) (UniProt O15520); test: FGF10 binders on small-molecule microarrays, primary screen, biochemical, small-molecule microarray, 635 nm fluorescence (AID 1102); conditions: FGF10 binding, fluorescence 635 nm, higher = more signal
# Sequence of Fibroblast growth factor 10 (Homo sapiens) (O15520 whole entry, looked up): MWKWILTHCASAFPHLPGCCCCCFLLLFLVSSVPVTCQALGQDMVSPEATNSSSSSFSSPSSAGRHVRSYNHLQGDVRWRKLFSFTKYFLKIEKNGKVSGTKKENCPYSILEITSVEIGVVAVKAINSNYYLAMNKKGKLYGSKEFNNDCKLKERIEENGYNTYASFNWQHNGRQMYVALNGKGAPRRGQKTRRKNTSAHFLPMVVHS
# [6] = tested on: glycogen synthase kinase-3 (GSK3A per assay name; protocol says GSK3B); test: GSK3 binders on small-molecule microarrays, primary screen, biochemical, small-molecule microarray, 635 nm fluorescence, GSK3A (AID 1103); conditions: small-molecule microarray binding, fluorescence 635 nm; higher = more signal; also: the record names both GSK3A and GSK3B
# [7] = target: Epidermal growth factor receptor (Homo sapiens) (UniProt P00533); test: EGFR binders on small-molecule microarrays, primary screen, biochemical, small-molecule microarray, 635 nm fluorescence (AID 1104); conditions: EGFR binding, higher = more signal;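 also: score merges 667 nm emission intensity with spot signal to noise over triplicate slides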
# Sequence of Epidermal growth factor receptor (Homo sapiens) (P00533 whole entry, looked up): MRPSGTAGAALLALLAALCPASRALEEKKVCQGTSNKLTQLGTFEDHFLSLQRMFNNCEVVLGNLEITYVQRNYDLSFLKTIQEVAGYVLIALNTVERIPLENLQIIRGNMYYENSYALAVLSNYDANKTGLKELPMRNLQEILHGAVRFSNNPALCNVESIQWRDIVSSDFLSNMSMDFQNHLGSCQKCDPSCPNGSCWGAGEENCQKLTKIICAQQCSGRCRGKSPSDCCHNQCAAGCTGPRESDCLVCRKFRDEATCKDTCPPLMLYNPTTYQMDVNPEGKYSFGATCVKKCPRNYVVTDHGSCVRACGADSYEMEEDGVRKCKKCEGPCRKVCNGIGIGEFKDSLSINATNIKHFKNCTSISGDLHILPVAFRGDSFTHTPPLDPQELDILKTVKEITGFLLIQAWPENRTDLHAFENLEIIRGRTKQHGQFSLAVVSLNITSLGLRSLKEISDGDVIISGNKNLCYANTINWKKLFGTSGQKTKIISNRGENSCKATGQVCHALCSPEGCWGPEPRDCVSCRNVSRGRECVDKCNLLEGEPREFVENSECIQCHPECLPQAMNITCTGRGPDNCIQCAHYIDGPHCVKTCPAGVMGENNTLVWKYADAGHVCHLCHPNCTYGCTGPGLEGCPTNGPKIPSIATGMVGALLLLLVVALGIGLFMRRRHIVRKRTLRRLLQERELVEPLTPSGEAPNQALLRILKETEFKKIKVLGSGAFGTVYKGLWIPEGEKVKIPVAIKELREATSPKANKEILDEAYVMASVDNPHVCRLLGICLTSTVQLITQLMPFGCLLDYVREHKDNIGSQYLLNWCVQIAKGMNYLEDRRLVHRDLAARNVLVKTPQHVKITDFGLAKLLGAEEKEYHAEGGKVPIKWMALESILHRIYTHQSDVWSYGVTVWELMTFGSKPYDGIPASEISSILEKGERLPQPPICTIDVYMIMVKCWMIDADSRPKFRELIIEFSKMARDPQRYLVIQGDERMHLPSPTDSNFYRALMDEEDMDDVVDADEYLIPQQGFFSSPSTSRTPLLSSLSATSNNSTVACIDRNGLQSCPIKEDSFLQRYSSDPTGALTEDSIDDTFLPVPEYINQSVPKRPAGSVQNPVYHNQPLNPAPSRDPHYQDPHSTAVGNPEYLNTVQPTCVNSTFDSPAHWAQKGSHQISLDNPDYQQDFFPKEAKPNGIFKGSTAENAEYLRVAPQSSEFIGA
# [8] = target: Follistatin-related protein 3 (Homo sapiens) (UniProt O95633); test: FSTL3 binders on small-molecule microarrays, primary screen, biochemical, small-molecule microarray, 635 nm fluorescence (AID 1105); conditions: FSTL3 binding, higher = more signal;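 also: score merges emission near 667 nm and signal to noise per printed spot across three slides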
# Sequence of Follistatin-related protein 3 (Homo sapiens) (O95633 whole entry, looked up): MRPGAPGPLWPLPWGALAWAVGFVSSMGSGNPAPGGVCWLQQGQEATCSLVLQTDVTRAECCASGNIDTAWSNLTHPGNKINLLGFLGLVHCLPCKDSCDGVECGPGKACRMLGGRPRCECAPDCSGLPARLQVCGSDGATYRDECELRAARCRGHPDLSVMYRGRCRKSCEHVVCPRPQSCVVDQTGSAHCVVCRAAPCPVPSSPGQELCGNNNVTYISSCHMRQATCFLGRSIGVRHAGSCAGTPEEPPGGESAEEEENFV
# [9] = target: Dickkopf-related protein 1 (Homo sapiens) (UniProt O94907); test: DKK1 binders on small-molecule microarrays, primary screen, biochemical, small-molecule microarray, 635 nm fluorescence scan (AID 1106); conditions: DKK1 binding, higher = more signal;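 also: score merges emission near 667 nm with signal to noise over three replicate slides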
# Sequence of Dickkopf-related protein 1 (Homo sapiens) (O94907 whole entry, looked up): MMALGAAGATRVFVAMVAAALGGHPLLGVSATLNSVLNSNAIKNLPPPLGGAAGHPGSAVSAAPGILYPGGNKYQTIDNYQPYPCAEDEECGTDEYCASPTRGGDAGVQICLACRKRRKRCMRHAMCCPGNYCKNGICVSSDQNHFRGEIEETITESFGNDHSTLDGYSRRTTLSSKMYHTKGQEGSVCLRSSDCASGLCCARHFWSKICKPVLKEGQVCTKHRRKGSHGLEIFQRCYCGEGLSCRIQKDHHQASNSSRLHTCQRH
# [10] = tested on: Inhibin beta A chain (activin A); test: INHBA (activin A) binders on microarrays, primary screen, biochemical, small-molecule microarray, 635 nm fluorescence scan (AID 1107); conditions: small-molecule microarray binding, higher = more signal;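 also: mouse activin A protein probed at 4.33 µg/mL on printed slides; score merges bound-protein fluorescence near 667 nm with spot signal-to-noise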
Compound,composite z-score [1],composite z-score [2],composite z-score [3],z-score [4],composite z-score [5],composite z-score [6],composite z-score [7],composite z-score [8],composite z-score [9],composite z-score [10]
COCCOC(=O)N1C(=O)[C@@]2(c3cc(C#CCC(C(=O)OC)C(=O)OC)ccc31)[C@H](c1ccc(OCCO)cc1)N1[C@H](c3ccccc3)[C@H](c3ccccc3)OC(=O)[C@H]1[C@@H]2C(=O)NC[C@H](O)c1ccccc1,1.52,-0.405,-0.189,0.0782 (inactive),1.5,1.3,0.586,1.29,0.356,0.094
CN(C)CCCCCCNC(=O)[C@@H]1C[C@@H]2C(=O)N[C@@H](Cc3ccccc3)C(=O)N2[C@@H]1c1cccc(OCCO)c1,1.12,0.182,0.635,-0.326 (inactive),0.393,1.31,0.464,0.721,0.872,0.728
C=CCC(OC(C)=O)[C@@H]1[C@@H](N(Cc2cc3ccccc3o2)C(=O)c2cccc3ccccc23)c2cc(OCCCO)ccc2N1C(=O)Cc1ccc(OC)cc1 (stereo not given in full),0.495,0.136,0.0527,-1.04 (inactive),0.568,0.12,0.24,0.579,0.429,1.2
COc1ccccc1CN1C(=O)c2ccccc2[C@](Cc2ccccc2I)(C(=O)NC2CC2)[C@@H]1c1ccc(CO)cc1,1.58,-0.617,0.042,0.0417 (inactive),1.23,1.33,0.385,1.29,0.974,0.154
Cc1ccc(F)cc1S(=O)(=O)N[C@@H]1CCN(Cc2ccc(C(F)(F)F)cc2)C1,-0.245,0.735,-0.565,0.169 (inactive),-0.425,-1.41,-0.444,-0.769,0.0494,-0.127
Cc1ccc(S[C@]2(C(=O)NCCCN(C)C)CC(=O)N(C(C)C)[C@@H]2c2ccc(CO)cc2I)cc1,1.37,0.17,0.789,-1.44 (inactive),-0.238,-0.627,-0.228,-0.137,-0.827,1.1
CCN(CC)c1ccc(N2CC=CC34O[C@@H]5/C=C\CCC(C)OC(=O)C5[C@H]3C(=O)N(CCCCCCO)[C@@H]4C2=O)cc1 (stereo not given in full),0.586,-0.331,0.0224,0.449 (inactive),-0.0455,-0.624,-0.782,-0.622,-0.471,1.04
O=C1OCCC=C[C@H]2OC34C=CCN(c5ccc6ccccc6c5)C(=O)[C@H]3N(CCCCCCO)C(=O)[C@@H]4C12 (stereo not given in full),0.924,-0.0082,0.187,-0.225 (inactive),-0.916,-0.817,-1.07,-0.917,-1.26,0.56
C=CCNC(=O)[C@H]1[C@@H]2C(=O)O[C@@H](c3ccccc3)[C@@H](c3ccccc3)N2[C@@H](c2ccc(O)cc2)[C@]12C(=O)Nc1ccc(C#Cc3ccc(OC)cc3)cc12,1.53,0.257,0.536,0.338 (inactive),0.782,1.23,0.728,1.21,0.94,-0.13
[N-]=[N+]=NCc1ccccc1C[C@@]1(C(=O)NCc2ccccc2)N=C(c2ccc(OCCCO)cc2)O[C@@H]1c1ccccc1CN=[N+]=[N-],1.39,1.09,1.06,0.48 (inactive),0.639,1.13,-0.286,-0.0894,-0.242,0.123
C=C[C@@H](C)[C@@H](OC(=O)Nc1ccc(OC)cc1)c1ccc(O)c2ccccc12,1.13,-0.241,-0.576,-0.0898 (inactive),0.856,0.357,0.762,0.723,0.475,1.24
COCCOC(=O)N1C(=O)[C@@]2(c3cc(C#CCC(C(=O)OC)C(=O)OC)ccc31)[C@H](c1ccccc1OCCO)N1[C@H](c3ccccc3)[C@H](c3ccccc3)OC(=O)[C@H]1[C@@H]2C(=O)Nc1nc2ccccc2s1,1.46,0.514,0.641,-1.04 (inactive),1.33,1.14,0.692,1.4,0.785,1.1
O=C(CS)NCCCCCCNC(=O)[C@H]1C[C@H]2C(=O)N3CCC[C@H]3C(=O)N2[C@H]1c1ccc(O)cc1,1.63,0.104,0.0018,1.46 (inactive),0.732,-0.477,-0.154,0.972,0.317,0.487
O=S(=O)(NCCCO)c1ccc(Br)cc1,0.373,0.101,0.248,-1.03 (inactive),0.568,0.309,0.598,0.175,-0.0155,0.363
C[N+](C)(C)CCCC[C@@H]1NC(=O)[C@H]2C[C@@H](C(=O)O)[C@@H](c3cccc(OCCO)c3)N2C1=O,2.08,2.39,1.38,-0.246 (inactive),1.4,1.36,1.17,1.41,1.3,1.47
Cc1ccc(N2C(=O)c3ccccc3[C@](C)(C(=O)NCCN3CCOCC3)[C@@H]2c2ccc(CO)cc2)nc1,0.0614,0.0511,0.858,0.219 (inactive),-1.01,-1.73,-1.41,-1.74,-0.979,-0.472
COc1ccc(C(=O)Nc2cccc(CN3C(=O)[C@@]4(O[C@@H](CCn5cc([C@H](O)c6ccccc6)nn5)[C@H]([Si](C)(C)c5ccc(OC)cc5)[C@H]4C)c4ccccc43)c2)cc1,1.19,0.142,0.634,-1.46 (inactive),1.21,0.175,-0.219,0.206,0.249,1.16
CN(C)CCCCNC(=O)[C@@H]1C[C@@H]2C(=O)N[C@@H](CCCCN)C(=O)N2[C@@H]1c1cccc(OCCO)c1,1.9,0.123,0.74,-0.239 (inactive),-0.383,0.0265,-1.22,-0.795,-0.988,0.0049
CN1C(=O)C2C=CC(C(O)C3=C[C@H]4C[C@@H](C3)C4(C)C)N(Nc3ccc([N+](=O)[O-])cc3[N+](=O)[O-])C2C1=O (stereo not given in full),1.22,1.34,1.07,0.674 (inactive),0.721,1.28,0.21,0.988,-0.446,0.844
C=C(COC)/C(=C/C[C@H](OC(C)=O)c1ccccc1OCCO)c1cnc2ccccc2c1,0.279,-0.0732,-0.0887,0.11 (inactive),1.16,0.521,0.486,1.41,0.743,1.85
O=C1C2C=CC(C(O)c3ccc(-c4ccccc4)s3)N(Nc3ccccc3F)C2C(=O)N1c1ccccc1 (stereo not given),0.913,1.22,1.27,0.25 (inactive),0.772,0.806,0.247,0.817,0.0154,0.948
Cc1cc(C)c(C(O)C2C=CC3C(=O)NC(=O)C3N2Nc2ccccn2)c(C)c1 (stereo not given),-0.0405,0.118,0.862,1.43 (inactive),0.158,0.22,-0.373,0.547,-0.669,0.838
COc1ccc([Si](C)(C)[C@H]2[C@H](CCO)O[C@@]3(C(=O)N(Cc4ccccc4)c4ccc(N5C(=O)COc6ccccc65)cc43)[C@@H]2C)cc1,1.12,0.0649,0.521,-1.56 (inactive),0.305,-0.965,-0.5,-0.207,-0.214,0.241
COC(=O)[C@@]1(Cc2ccc(OC)cc2)[C@H]2c3cc(C(=O)N4CCCC4)n(CCN4CCOCC4)c3C[C@H]2CN1C(=O)c1ccccc1,1.25,2.6,1.52,0.0643 (inactive),1.35,0.325,0.947,0.629,-0.138,0.492
O=C1C[C@@](C(=O)O)(c2ccc([N+](=O)[O-])cc2)[C@@H](c2ccc(CO)cc2I)N1CC12CC3CC(CC(C3)C1)C2,0.816,1.23,1.13,-0.0388 (inactive),0.248,0.48,0.12,0.206,-1.1,0.723
Cc1ccccc1/C=C/C=O,0.939,-0.275,0.297,-0.0672 (inactive),-0.435,-1.09,-0.813,-0.303,-0.243,0.612
C=CCC(OC(C)=O)[C@@H]1[C@@H](N(Cc2ccc(-c3ccccc3)cc2)C(=O)c2ccc(C)cc2)c2cc(OCCCO)ccc2N1C(=O)c1ccc2ccccc2n1 (stereo not given in full),-0.124,-0.053,0.529,-1.84 (inactive),-0.0241,-0.609,-0.236,-0.374,-0.144,1.39
